Data published in the supplement of paper PMC9262897, “Low-cost anti-mycobacterial drug discovery using engineered E. coli” (Nature Communications, 2022).
Where a name gives a salt, the structure may show the parent alone. ± gives the standard deviation of the averaged measurements.

Legend:
Assay in all cases: growth (OD600 after 10 h); higher = more growth (less inhibition)
[1] = system: E. coli TESEC Alr+ wild-type control; conditions: compound 0.1 mM; raw OD600 reference: median of DMSO wells 0.241, cell-free background 0.041
Description: (§1)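 TESEC Mtb Alr E. coli, or the Alr+ wild-type control, in 384-well plates with Prestwick library compounds at 0.1 mM and 1% DMSO, across arabinose induction levels of 1E3 to 1E7 nM. Growth is read as OD600 after 10 h at 37 °C in triplicate biological replicates.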

[2] = system: E. coli TESEC Mtb Alr; conditions: compound 0.1 mM
Description: as §1

[3] = system: E. coli TESEC Mtb Asd; conditions: compound 0.1 mM
Description: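 TESEC E. coli strains in which the native enzyme is deleted and replaced by arabinose-inducible Mtb Asd, DapB, CysH or TrpD, each grown in its selective medium. Strains were screened against the Prestwick library at 0.1 mM and 1% DMSO in 384-well format at low and high arabinose induction. Growth is read as OD600 after 10 h in triplicate.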

[4] = system: E. coli TESEC Alr+ wild-type control; conditions: compound 0.1 mM; raw OD600 reference: median of DMSO wells 0.49, cell-free background 0.052
Description: (§2)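 TESEC Mtb Alr E. coli (ΔaraC ΔtolC ΔentC Δalr ΔdadX, arabinose-inducible Mtb Alr) or the Alr+ wild-type control strain, grown in defined M9-fructose medium without D-alanine in 96-well plates with Prestwick library compounds at 0.1 mM and 1% DMSO. Low Alr induction is 0.1 µM arabinose and high induction is 10 mM arabinose.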

[5] = system: E. coli TESEC Mtb Alr; conditions: compound 0.1 mM; remark: listed apart in the source
Description: as §2

[6] = arabinose 1000 nM, raw OD600 reference: median of DMSO wells 0.294, cell-free background 0.041
[7] = arabinose 10000 nM, raw OD600 reference: median of DMSO wells 0.264, cell-free background 0.041
[8] = arabinose 100000 nM, raw OD600 reference: median of DMSO wells 0.201, cell-free background 0.041
[9] = arabinose 1000000 nM, raw OD600 reference: median of DMSO wells 0.193, cell-free background 0.041
[10] = arabinose 10000000 nM, raw OD600 reference: median of DMSO wells 0.146, cell-free background 0.041
[11] = arabinose induction (level): High, raw OD600 reference: median of DMSO wells 0.331, cell-free background 0.041
[12] = arabinose induction (level): Low, raw OD600 reference: median of DMSO wells 0.417, cell-free background 0.041
[13] = arabinose 100 nM, raw OD600 reference: median of DMSO wells 0.413, cell-free background 0.052
[14] = arabinose 10000000 nM, raw OD600 reference: median of DMSO wells […], cell-free background 0.052

Compound | growth [1] | growth [2, 6] | growth [2, 7] | growth [2, 8] | growth [2, 9] | growth [2, 10] | growth [3, 11] | growth [3, 12] | growth [4] | growth [5, 13] | growth [5, 14]
CN(C)CCC=C1c2ccccc2CCc2ccccc21 [Amitryptiline hydrochloride] | 0.1735 ± 0.0011 | 0.218 ± 0.0042 | 0.247 ± 0.0093 | 0.195 ± 0.012 | 0.08457 ± 0.00076 | 0.152 ± 0.0021 | 0.146 ± 0.0079 | 0.273 ± 0.011 | 0.476 ± 0.0078 | 0.403 ± 0.015 | 0.182 ± 0.031
Cc1cccn2c(=O)c(-c3nnn[nH]3)cnc12 [Pemirolast potassium] | 0.218 ± 0.011 | 0.268 ± 0.011 | 0.2352 ± 0.0021 | 0.151 ± 0.0021 | 0.148 ± 0.0043 | 0.125 ± 0.0032 | 0.284 ± 0.1 | 0.371 ± 0.089 | 0.49 ± 0.067 | 0.421 ± 0.012 | 0.311 ± 0.014
NCCc1c[nH]cn1 [Histamine dihydrochloride] | 0.24 ± 0.012 | 0.2947 ± 0.0029 | 0.258 ± 0.0056 | 0.192 ± 0.019 | 0.192 ± 0.011 | 0.139 ± 0.003 | 0.303 ± 0.062 | 0.403 ± 0.011 | 0.501 ± 0.067 | 0.42 ± 0.011 | 0.312 ± 0.0092
NC1CCN(c2c(F)cc3c(=O)c(C(=O)O)cn(C4CC4)c3c2Cl)C1 (stereo not drawn) [Clinafloxacin] | 0.0416 ± 0.0001 | 0.0399 ± 0.00042 | 0.0399 ± 0.00047 | 0.0418 ± 0.0019 | 0.03957 ± 5.8e-05 | 0.04037 ± 0.00015 | 0.0476 ± 0.0014 | 0.0476 ± 0.0014 | 0.05277 ± 0.00038 | 0.05347 ± 0.0004 | 0.0504 ± 0.00086
CC[C@@]1(O)C(=O)OCc2c1cc1n(c2=O)Cc2cc3c(CN(C)C)c(O)ccc3nc2-1 [Topotecan] | 0.235 ± 0.0064 | 0.271 ± 0.01 | 0.271 ± 0.0034 | 0.345 ± 0.039 | 0.127 ± 0.0043 | 0.183 ± 0.015 | 0.214 ± 0.029 | 0.317 ± 0.044 | 0.483 ± 0.024 | 0.393 ± 0.0043 | 0.269 ± 0.0042
CNC(=C[N+](=O)[O-])NCCSCc1csc(CN(C)C)n1 [Nizatidine] | 0.241 ± 0.0083 | 0.301 ± 0.018 | 0.274 ± 0.0044 | 0.21 ± 0.015 | 0.189 ± 0.0052 | 0.14 ± 0.0024 | 0.368 ± 0.033 | 0.438 ± 0.012 | 0.561 ± 0.066 | 0.408 ± 0.015 | 0.342 ± 0.01
CC(=O)SCC(Cc1ccccc1)C(=O)NCC(=O)OCc1ccccc1 (stereo not drawn) [Racecadotril] | 0.183 ± 0.0055 | 0.26 ± 0.016 | 0.241 ± 0.011 | 0.23 ± 0.022 | 0.132 ± 0.0014 | 0.189 ± 0.0054 | 0.28 ± 0.053 | 0.215 ± 0.013 | 0.502 ± 0.028 | 0.398 ± 0.0054 | 0.298 ± 0.0095
COCCCOc1ccnc(C[S+]([O-])c2nc3ccccc3[nH]2)c1C (stereo not drawn) [Rabeprazole Sodium salt] | 0.186 ± 0.0019 | 0.213 ± 0.023 | 0.262 ± 0.011 | 0.135 ± 0.0037 | 0.0782 ± 0.0026 | 0.1339 ± 0.0007 | 0.423 ± 0.028 | 0.371 ± 0.01 | 0.375 ± 0.0068 | 0.357 ± 0.011 | 0.152 ± 0.035
CC(C)N1CCN(c2ccc(OCC3COC(Cn4cncn4)(c4ccc(Cl)cc4Cl)O3)cc2)CC1 (stereo not drawn) [Terconazole] | 0.193 ± 0.011 | 0.266 ± 0.023 | 0.266 ± 0.0048 | 0.23 ± 0.022 | 0.205 ± 0.0063 | 0.15383 ± 0.00015 | 0.252 ± 0.021 | 0.397 ± 0.14 | 0.462 ± 0.031 | 0.412 ± 0.014 | 0.315 ± 0.019
COc1cc2nc(N3CCN(C(=O)C4CCCO4)CC3)nc(N)c2cc1OC (stereo not drawn) [Terazosin hydrochloride] | 0.208 ± 0.008 | 0.292 ± 0.0061 | 0.2762 ± 0.00084 | 0.139 ± 0.0052 | 0.138 ± 0.0066 | 0.144 ± 0.0038 | 0.215 ± 0.012 | 0.431 ± 0.0086 | 0.443 ± 0.035 | 0.407 ± 0.01 | 0.259 ± 0.019
CCOC(=O)[C@H](CCc1ccccc1)N[C@@H](C)C(=O)N1Cc2ccccc2C[C@H]1C(=O)O [Quinapril HCl] | 0.218 ± 0.012 | 0.29 ± 0.0069 | 0.2807 ± 0.0024 | 0.155 ± 0.012 | 0.21 ± 0.0061 | 0.144 ± 0.0052 | 0.246 ± 0.03 | 0.403 ± 0.052 | 0.477 ± 0.15 | 0.384 ± 0.015 | 0.309 ± 0.011
CCN[C@H]1C[C@H](C)S(=O)(=O)c2sc(S(N)(=O)=O)cc21 [Dorzolamide hydrochloride] | 0.24 ± 0.0034 | 0.296 ± 0.003 | 0.293 ± 0.013 | 0.211 ± 0.038 | 0.187 ± 0.0042 | 0.15 ± 0.0023 | 0.216 ± 0.014 | 0.355 ± 0.06 | 0.47 ± 0.0087 | 0.4329 ± 0.0026 | 0.337 ± 0.019
CC(C[N+](C)(C)C)OC(N)=O (stereo not drawn) [Bethanechol chloride] | 0.24 ± 0.0039 | 0.283 ± 0.0042 | 0.28 ± 0.0036 | 0.195 ± 0.014 | 0.222 ± 0.021 | 0.139 ± 0.0046 | 0.373 ± 0.07 | 0.381 ± 0.028 | 0.603 ± 0.0074 | 0.438 ± 0.0061 | 0.349 ± 0.006
